In the library only some 4.4% were active in any assay of this set; here they are far more common.
tim10-1 inh – growth inhibitors of tim10-1 mutant yeast, primary screen, luminescence, uHTS | S. cerevisiae tim10-1 ts strain growth, BacTiter-Glo, 24 h | 330,000 tested, 2.2% active | inhibition, % at 20 µM;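 active = inhibition of at least 40%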;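 note: mutant grown at 25 °C; 0% = DMSO wells with yeast and 100% = wells holding no yeast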
Mot1-301 SUMO – yeast Mot1-301 growth rescue at high temperature, primary screen, SUMOylation pathway inhibitor project, S. cerevisiae, ATP luminescence, 38.5C; growth rescue, % at 18.8 µM; S. cerevisiae Mot1-301 growth rescue; percent above DMSO median, 100 means doubled; AID 2716, 2010; 320,000 tested, 1% active;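 active = every valid replicate shows activation above 250% relative to neutral control wells; inactive = the rest, any valid replicate at or below 250%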;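 note: OY570 slx delta 5 strain wells were the positive control but not used for scaling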
tim23-1 inh – growth inhibitors of tim23-1 mutant yeast, primary screen, luminescence, uHTS; AID 463212, 2010; S. cerevisiae tim23-1 growth, BacTiter-Glo luminescence, 24 h; inhibition, % at 20 µM; 330,000 tested, 1.3% active;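 active = growth inhibition of the mutant yeast at or above 50%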;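 note: temperature-sensitive mutant grown at 25 °C; plate controls were DMSO-treated mutant yeast for no effect and medium wells lacking yeast for full effect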
PfHsp90 yeast 2 – growth inhibition of PfHsp90-expressing yeast, primary screen, antimalarial PfHsp90 inhibitor project, S. cerevisiae, BacTiter-Glo luminescence, single point, set 2. inhibition, % at 9.4 µM. BacTiter-Glo ATP, 48 h; yeast lacking PDR1 and PDR3 efflux regulators. 310,000 tested, 0.32% active;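 active = every replicate shows inhibition above about 80%, whatever the replicate mean, limit read from the data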;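 note: 0% = DMSO neutral controls and 100% = 20 µM radicicol positive controls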
TIM10 inh – growth inhibitors of isogenic TIM10 control yeast, primary screen, counter-screen for tim10-1 yeast inhibitor project, luminescence, uHTS. AID 463195, 2010. inhibition, % at 10 µM. S. cerevisiae TIM10 strain growth, BacTiter-Glo luminescence, 24 h. 330,000 tested, 1.4% active;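 active = inhibition of 40% or more at the single tested concentration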;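 note: wild-type TIM10 isogenic control strain grown at permissive 25 °C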
Yeast Mot1 SUMO – growth restoration of Mot1-301 yeast on galactose, dose response, SUMO pathway inhibitor project, whole organism, S. cerevisiae, ATP luminescence, cherry-picked samples; S. cerevisiae Mot1-301 galactose growth, 24 h; -100 = growth of slx-deleted rescue strain; growth activity, percent, % at 42 µM; shares compounds with Mot1-301 SUMO; 2,300 tested, under 10 active;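 active = Signal drops as the depositor expects, and the fitted half-maximal dose is no more than ten times the top valid tested dose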;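 note: more negative values mean stronger growth rescue toward the control strain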
Active calls of the source: *.

COc1cccc(CN2C(=O)C(C)Oc3ccccc32)c1 (centres undefined) was read as tim10-1 inh 10, Mot1-301 SUMO -21, tim23-1 inh -3, PfHsp90 yeast 2 -10 and TIM10 inh -2.
Nc1nnc(CC(=O)N2CCCCC2)s1 was read as tim10-1 inh 2, Mot1-301 SUMO 396*, tim23-1 inh -1, PfHsp90 yeast 2 -7, TIM10 inh -15 and Yeast Mot1 SUMO 0.
Screening COC(=O)C1=C(C)OC(N)=C(C#N)C1c1cccnc1 (centres undefined) returned tim10-1 inh 8, Mot1-301 SUMO -21, tim23-1 inh 20, PfHsp90 yeast 2 18 and TIM10 inh 14.
For CCN(CC)c1ccc(C=C2C(=O)OC(c3ccccc3)OC2=O)cc1 (centres undefined) the results were tim10-1 inh -9, Mot1-301 SUMO active, tim23-1 inh 13, PfHsp90 yeast 2 -6, TIM10 inh -28 and Yeast Mot1 SUMO 0.
For N#C/C(=C\c1cc([N+](=O)[O-])c(N2CCOCC2)cc1N1CCOCC1)c1nc2ccccc2[nH]1 the results were tim10-1 inh 29, Mot1-301 SUMO 361*, tim23-1 inh 4, PfHsp90 yeast 2 3, TIM10 inh 15 and Yeast Mot1 SUMO 1.
For CN=Cc1nc(-c2ccccc2)oc1O the results were tim10-1 inh 20, Mot1-301 SUMO 2, tim23-1 inh 17, PfHsp90 yeast 2 -10 and TIM10 inh 6.
Screening COc1ccc(C(=O)N2CCN(C3CCCCC3)CC2)cc1OC returned tim10-1 inh 0, Mot1-301 SUMO -4, tim23-1 inh 8, PfHsp90 yeast 2 0 and TIM10 inh 1.
COc1ccc(OC)c(CNC(=O)CCS(=O)(=O)c2ccc3c(c2)oc(=O)n3C)c1 was read as tim10-1 inh 12, Mot1-301 SUMO -14, tim23-1 inh 12, PfHsp90 yeast 2 12 and TIM10 inh -4.
COc1ccc(C(=O)Nc2ccccc2C(=O)NCCN2CCOCC2)cc1 was read as tim10-1 inh -4, Mot1-301 SUMO 10, tim23-1 inh 1, PfHsp90 yeast 2 2 and TIM10 inh -9.
COc1ccc(Cl)cc1N(C(=O)c1ccco1)C(C(=O)NC1CCCC1)c1ccncc1 (centres undefined) was read as tim10-1 inh -6, Mot1-301 SUMO 407*, tim23-1 inh 0, PfHsp90 yeast 2 -46, TIM10 inh 12 and Yeast Mot1 SUMO 0.
Screening COc1ccc(C2C(C(C)=O)=C(O)C(=O)N2CCO)c(OC)c1 (centres undefined) returned tim10-1 inh -15, Mot1-301 SUMO 893*, tim23-1 inh -10, PfHsp90 yeast 2 0, TIM10 inh 2 and Yeast Mot1 SUMO 1.
Screening COc1cc(/C=C2\N=C(C)OC2=O)cc(OC)c1OC returned tim10-1 inh 10, Mot1-301 SUMO 245, tim23-1 inh 22, PfHsp90 yeast 2 13 and TIM10 inh 4.
For Cc1ccc(C(=O)Nc2ccc3c(c2)OCCO3)c(Cl)c1 the results were tim10-1 inh -17, Mot1-301 SUMO 408*, tim23-1 inh 10, PfHsp90 yeast 2 9, TIM10 inh -3 and Yeast Mot1 SUMO -1.
For CC(C)c1ccc(-c2cc(C(=O)N3CCOCC3)c3cc(Br)ccc3n2)cc1 the results were tim10-1 inh 38, Mot1-301 SUMO 614*, tim23-1 inh 43, PfHsp90 yeast 2 -17, TIM10 inh 11 and Yeast Mot1 SUMO 0.
For CC(C)c1cccc(OCCCCN(C)C)c1 the results were tim10-1 inh 1, Mot1-301 SUMO 568*, tim23-1 inh 10, PfHsp90 yeast 2 19, TIM10 inh -5 and Yeast Mot1 SUMO 0.
Cc1cc(C(=O)COc2cccc3cccnc23)c(C)n1C was read as tim10-1 inh -10, Mot1-301 SUMO 598*, tim23-1 inh 16, TIM10 inh -8 and Yeast Mot1 SUMO 0.
`COC(=O)c1sccc1NC(=O)Nc1ccc(OC)c(OC)c1` gave tim10-1 inh 2, Mot1-301 SUMO -7, tim23-1 inh -3, PfHsp90 yeast 2 5 and TIM10 inh 11.
Screening CCc1ccc(C(=O)NNc2cc(Cl)cc(Cl)c2)cc1 returned tim10-1 inh -7, Mot1-301 SUMO 112, tim23-1 inh 23, PfHsp90 yeast 2 7 and TIM10 inh 6.
`C=CCS(=O)(=O)N1CCCC(Cc2ccccc2C)(C(=O)OCC)C1` (centres undefined) gave tim10-1 inh 24, Mot1-301 SUMO -3, tim23-1 inh 22, PfHsp90 yeast 2 6 and TIM10 inh -16.
`Cc1nc(N)c(Cc2ccccc2F)c(N)n1` gave tim10-1 inh 20, Mot1-301 SUMO 433*, tim23-1 inh 18, PfHsp90 yeast 2 -9, TIM10 inh 9 and Yeast Mot1 SUMO 1.
`CSc1nsc(/C=C/Nc2ccc(F)cc2)c1C#N` gave tim10-1 inh 29, Mot1-301 SUMO -6, tim23-1 inh 34, PfHsp90 yeast 2 -4 and TIM10 inh 21.
Cc1sc(NC(=O)c2ccc(F)cc2)c(CN2CCCCCC2)c1C was read as tim10-1 inh 14, Mot1-301 SUMO 497*, tim23-1 inh 30, PfHsp90 yeast 2 1, TIM10 inh 15 and Yeast Mot1 SUMO 1.
For CC(C)C(NC(=O)c1ccccc1)C(=O)NCC(c1ccccc1)N(C)C (centres undefined) the results were tim10-1 inh 1, Mot1-301 SUMO active, tim23-1 inh 1, PfHsp90 yeast 2 -17, TIM10 inh 7 and Yeast Mot1 SUMO 0.
Cc1cccc(N2C(=O)C3CCCN3C2=S)c1C (centres undefined) was read as tim10-1 inh -18, Mot1-301 SUMO 1, tim23-1 inh -5, PfHsp90 yeast 2 22 and TIM10 inh 3.
For COc1cc(CNC(C)c2ccccc2)cc(Cl)c1OCC(=O)Nc1ccccc1 (centres undefined) the results were tim10-1 inh 7, Mot1-301 SUMO 8, tim23-1 inh 20, PfHsp90 yeast 2 2 and TIM10 inh 21.
For O=c1cc(COc2ncnc3ccccc23)nc2sccn12 the results were tim10-1 inh -9, Mot1-301 SUMO 543*, tim23-1 inh -6, PfHsp90 yeast 2 -11, TIM10 inh -20 and Yeast Mot1 SUMO 0.
For O=C(COc1ccccc1)Nc1cccc(-c2nnc(-c3ccccc3)o2)c1 the results were tim10-1 inh 3, Mot1-301 SUMO active, tim23-1 inh 3, PfHsp90 yeast 2 15, TIM10 inh 26 and Yeast Mot1 SUMO 1.
